Source: PubChem
This is a sample that favours compounds with a hit; in the whole collection about 3.8% have one here.
TrxR1 substrate – qHTS Assay for Substrates of Mammalian Selenoprotein Thioredoxin Reductase 1 (TrxR1): qHTS | 390,000 tested, 0.01% active | Thioredoxin reductase 1, cytoplasmic (Rattus norvegicus), O89049 | AID 588456, 2011 | purified TrxR1 substrate turnover, NADPH consumption readout | Potency, µM (highest dose often 114 µM); also: nearly all actives have a fitted effect of over 50% in size
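Rat TrxR1, dispensed at 90 nM, was prereduced with 400 uM NADPH (final) for 5 min at ~22 deg C, then incubated with compound 15 min before 400 uM selenite. A first-read NADPH fluorescence drop versus no-compound background flagged substrates.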
KAT2A inh – qHTS Assay for Inhibitors of GCN5L2 | GCN5L2 HAT assay, ThioGlo1 CoA-SH fluorescence | Potency, µM (highest dose often 58.9 µM), actives largely listed as inhibitors | 390,000 tested, 0.21% active | AID 504327, 2011
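qHTS, 1536-well. 20nM enzyme, pH 7.5 HEPES/EDTA/Tween-20 buffer; 15 min compound preinc., RT. Start: 75uM H3(1-25), 70uM AcCoA, 50uM ThioGlo1. Read Ex340/Em540 at t=0 (autofluorescence flag) and t=20 min.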
Sfp inh – qHTS Assay for Inhibitors of Bacillus subtilis Sfp phosphopantetheinyl transferase (PPTase). 310,000 tested, 3.5% active. AID 1490, 2009. Biochemical Sfp PPTase activity, qHTS. 4'-phosphopantetheinyl transferase ffp (Bacillus subtilis), Q9F4F7. Potency, µM, most hits filed as inhibitors;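 also: the enzyme is Sfp with the accession as filed and its product quenches rhodamine fluorescence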
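Compounds were incubated with enzyme (final 15 nM) for 15 min at room temperature before substrate addition started the reaction. Fluorescence at 525 nm excitation, 598 nm emission was recorded immediately and after 30 minutes.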
VDR inh – Inhibitors of the vitamin D receptor (VDR): qHTS | Vitamin D3 receptor (Homo sapiens), P11473 | VDR-SRC2-3 peptide fluorescence polarization, 2 h | Potency, µM, actives largely listed as inhibitors | 400,000 tested, 0.93% active | AID 504847, 2011
Target sequence (P11473 whole entry, looked up): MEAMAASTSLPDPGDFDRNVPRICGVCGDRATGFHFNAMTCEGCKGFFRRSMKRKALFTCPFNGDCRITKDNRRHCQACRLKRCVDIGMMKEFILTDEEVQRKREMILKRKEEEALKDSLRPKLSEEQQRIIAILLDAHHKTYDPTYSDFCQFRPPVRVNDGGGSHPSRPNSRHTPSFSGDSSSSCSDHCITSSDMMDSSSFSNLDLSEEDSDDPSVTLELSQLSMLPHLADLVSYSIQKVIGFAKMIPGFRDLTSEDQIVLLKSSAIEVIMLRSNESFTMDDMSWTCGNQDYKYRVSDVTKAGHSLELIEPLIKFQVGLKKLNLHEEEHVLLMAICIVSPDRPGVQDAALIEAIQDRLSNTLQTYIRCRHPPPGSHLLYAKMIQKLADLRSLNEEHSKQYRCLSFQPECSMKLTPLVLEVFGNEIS
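VDR–SRC2-3 interaction, FP format. Cmpds 23 nl via pintool, brief spin, 2 h ambient incubation.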
rTrxR1 inhibitor – qHTS Assay for Inhibitors of Mammalian Selenoprotein Thioredoxin Reductase 1 (TrxR1): qHTS | recombinant rTrxR1, NADPH fluorescence consumption, selenite substrate | 390,000 tested, 1% active | Potency, µM (doses to about 114 µM), most hits filed as inhibitors | AID 588453, 2011; also: nearly all actives have a fitted effect of over 65% in size
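Rat TrxR1 (90 nM in the dispensed reagent) was pre-reduced with 400 uM NADPH for 5 min at room temperature, then incubated with compound for 15 min. After 400 uM selenite was added, NADPH fluorescence (Ex 340/Em 450 nm) was followed for 8 min.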
GLS inh – qHTS for Inhibitors of Glutaminase (GLS). Glutaminase kidney isoform, mitochondrial (Homo sapiens), O94925. 410,000 tested, 0.21% active. Potency, µM (series often up to 45.5 µM), usual class: inhibitors. GLS enzymatic activity, qHTS titration. AID 624170, 2012
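hKGA in 45 mM KH2PO4 (pH 8.2), 0.02% Tween-20 with compound, then 1mM L-Glutamine (stock as added) plus glutamate oxidase/HRP/Amplex red coupling mix. Fluorescence read initially and after 30 min at RT; signal change reflects glutamate formation.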
Each line names hits and unclear results; the compound was inactive in the other large screens; ! = a repeat was not active. Calls follow the shape of the dose curve; as a rule, active = well fitted curve in the direction sought with a large enough effect; inconclusive = small, poorly fitted or top-dose-only effect, or another doubt; inactive = no such curve, though single readings can be large; an effect the other way counts as inactive or inconclusive.

O=C(/C(=C\c1ccccc1)c1nc2ccccc2[nH]1)c1ccc(Cl)cc1	VDR inh inconclusive
COc1ccc(Br)cc1/C=C/C(=O)NC(=S)Nc1ccc(Cl)c(C(=O)O)c1	VDR inh inconclusive, rTrxR1 inhibitor inconclusive
CCOC(=O)c1sc(N)c(C(N)=O)c1C	Sfp inh 32µM
CC(C)/C=N/Nc1nc(-c2ccc(Br)cc2)cs1	Sfp inh 79.4µM
CC(C)(C)c1cc(CCC(=O)NCCc2ccccn2)cc(C(C)(C)C)c1O	GLS inh 10µM
CCOC(=O)C1=C(O)/C(=C/c2ccc(OCC(=O)O)c(OCC)c2)SC1=Nc1ccccc1	VDR inh inconclusive
CC(=O)C1=C(C)OC(N)=C(C#N)C1c1ccco1 (configuration not stated)	rTrxR1 inhibitor 11.2µM
N=c1n(CCN2CCCCC2)c2ccccc2n1CC(=O)c1ccc(Cl)c(Cl)c1	Sfp inh 35.5µM
CC(C)c1cc(NC(=O)C(C)(C)C)cc(C(C)C)c1O	none
COc1ccc(C=C2C(=O)OC(C)(C)OC2=O)cc1OC	KAT2A inh inconclusive, rTrxR1 inhibitor inconclusive
Cc1nnc2sc(-c3csc4c3CCCC4)nn12	none
COc1ccc(Br)cc1C(=O)NC(=S)Nc1ccc(Cl)c(C(=O)O)c1	Sfp inh 44.7µM
COc1ccc(N2CCN(C(=O)c3ccc4c(c3)NC(=O)C(CSCc3ccc(C)cc3)N4)CC2)cc1 (configuration not stated)	KAT2A inh inconclusive, Sfp inh 39.8µM (no result: TrxR1 substrate, VDR inh, rTrxR1 inhibitor, GLS inh)
O=S(=O)(c1cccc(C(F)(F)F)c1)N1CCN(C(=S)NCc2ccco2)CC1	Sfp inh 70.8µM
O=C(CSc1ccc2ccccc2c1)N1CCN(c2ccc(O)cc2)CC1	Sfp inh 50µM
O=[N+]([O-])c1ccccc1/C=N/n1c(-c2ccccc2)n[nH]c1=S	rTrxR1 inhibitor inconclusive
c1ccc2c(CCNc3ncnc4nc[nH]c34)c[nH]c2c1	none
CCC(=O)NC(=S)NNC(=O)c1ccc([N+](=O)[O-])cc1	Sfp inh 79µM, rTrxR1 inhibitor inconclusive
COc1ccc(OCC#CCNC(C)(C)C)cc1	Sfp inh inconclusive
O=C(CCCOc1ccccc1)Nc1ccccc1C(F)(F)F	none
COc1cccc(Cc2nc3ccccc3nc2SCC(=O)Nc2cccc(C)c2)c1	none (no result: Sfp inh)
CC(Sc1nc(C(C)(C)C)cc(-c2ccccc2)c1C#N)C(=O)Nc1ccccc1 (configuration not stated)	Sfp inh 14.1µM, VDR inh inconclusive
CCOC(=O)c1c(N)sc2c1CCC1C(=O)N(C3CCCCC3)C(=O)C21 (configuration not stated)	Sfp inh 20µM
O=[N+]([O-])c1cccc(N/N=C/c2cccc(O)c2O)c1	GLS inh 7.94µM
O=C(N/N=C/c1cccnc1)c1cc(O)c(O)c(O)c1	Sfp inh 39.8µM
O=C(O)c1cccc2cccc(-c3c4ccc(=O)c(O)c-4oc4c(O)c(O)ccc34)c12	VDR inh inconclusive, GLS inh 1.8µM (no result: KAT2A inh, Sfp inh)
O=C(Cc1cnn(-c2ccccc2)c1)c1ccc(O)c(O)c1O	Sfp inh 32µM
O=C(COc1ccc([N+](=O)[O-])cc1)Nc1cccc2nsnc12	none
Nc1nc(Oc2ccc(F)cc2)c(Br)c(=O)[nH]1	none
CCCCC1=CC2=C(c3ccco3)C(=O)C(C)(OC(=O)c3ccc(OC)cc3)C(=O)C2=CN1Cc1ccccc1 (configuration not stated)	Sfp inh 44.7µM!, VDR inh inconclusive, rTrxR1 inhibitor 44.7µM
Cc1onc(-c2ccccc2Cl)c1C(=O)Nc1ccccc1C(=O)NC(C)C	GLS inh inconclusive
N#CCCN(C(=S)NC(=O)c1ccco1)c1ccccc1F	Sfp inh 22.4µM
